SARS PLpro yeast: qHTS of Yeast-based Assay for SARS-CoV PLP; S. cerevisiae expressing SARS-CoV PLpro, growth rescue; Potency, µM (highest dose often 32.9 µM), for inactives: at the highest dose activity, positive = growth rescue, usual class: activators; hit rate 0.19% among 330,000; AID 485353, 2010; calls by dose curve; also: potency is read from the fitted curve at half-maximal effect; 0% is about no effect; nearly all actives have a fitted effect of over 55% in size
Sm TGR block: qHTS Assay for the Inhibitors of Schistosoma Mansoni Peroxiredoxins; purified TGR, DTNB reduction, TNB absorbance 405 nm; AID 485364, 2010; hit rate 3% among 360,000; Potency, µM (doses to about 114 µM), inactives show at the top dose activity change, negative = inhibition, most hits filed as inhibitors; Schistosoma mansoni thioredoxin glutathione reductase (TGR), Q962Y6; also: potency is read from the fitted curve at half-maximal effect; % is scaled to controls: 0 for no effect and ±100 for the full control effect; nearly all actives have a fitted effect of over 60% in size
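First, TGR (20 nM dispensed) and NADPH were mixed with compound. Second, a 15 min room-temperature incubation followed. Third, further NADPH and then DTNB were added to start the reaction. Finally, TNB absorbance was monitored kinetically.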
Pf growth 96h: Primary qHTS for delayed death inhibitors of the malarial parasite plastid, 96 hour incubation; Potency, µM (titrated, usually from 28.7 µM), for inactives: at the top dose activity change, negative = inhibition, actives largely listed as inhibitors; hit rate 6.9% among 320,000; P. falciparum luciferase reporter growth, 96 h; AID 504834, 2011; also: potency is read from the fitted curve at half-maximal effect; % is scaled to controls: 0 for no effect and ±100 for the full control effect
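Erythrocytes infected with luciferase-expressing P. falciparum were dispensed at 2% hematocrit and 0.05% parasitemia (final), then incubated with compounds 96 hours at 37 C in 5% CO2. Luminescence after detection reagent addition reported growth.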
HCMV antiviral: qHTS Assay for inhibitors of the human cytomegalovirus (HCMV) | HFF cells, HCMV-luciferase reporter, 72 h; active compounds read low | activity change, negative = inhibition, % at 57.5 µM | hit rate 4.5% among 410,000 | AID 1259415, 2018; in the data active = activity change below about -60%; inconclusive = no clear call, values can overlap the other calls; inactive = above about -39%; also: % is scaled to controls: 0 for no effect and ±100 for the full control effect
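Inhibition of viral replication was scored as loss of reporter luminescence in HFFs infected with HCMV-luciferase (MOI 1 PFU/cell) for 72 h; compounds tested at 2 doses, normalized to buffer and Salinomycin controls.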
HCV inhibitor: qHTS Assay for Inhibitors of Hepatitis C Virus (HCV); Huh7.5.1 HCVcc-Cre infection, luciferase reporter, 44 h; Potency, µM (titrated, usually from 41.8 µM), inactives show top-dose activity change, negative = inhibition, hits mostly inhibitors; hit rate 3.4% among 340,000; also: potency is read from the fitted curve at half-maximal effect; % is scaled to controls: 0 for no effect and ±100 for the full control effect
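Seed cells (1,000/well) for 4 h; treat with compound and infect with HCVcc-Cre, moi about 0.5. Incubate 44 h, then detect luciferase activity.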
Pf growth 48h: Primary qHTS for delayed death inhibitors of the malarial parasite plastid, 48 hour incubation; hit rate 5.9% among 310,000; Potency, µM (top dose mostly 28.7 µM), inactives show top-dose activity change, negative = inhibition, most hits filed as inhibitors; P. falciparum luciferase growth in erythrocytes, 48 h; AID 504832, 2011; also: potency is read from the fitted curve at half-maximal effect; % is scaled to controls: 0 for no effect and ±100 for the full control effect
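Luciferase-expressing P. falciparum in infected erythrocytes (2% hematocrit, 0.1% parasitemia final) in RPMI 1640/0.5% Albumax were exposed to compound for 48 hours at 37 C, 5% CO2; growth read as luminescence.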
Active calls of the source: *; ? = inconclusive; . = no result shown. A selection: hits, their analogues and other compounds. The true share with any hit is near 15%. Unless noted, calls follow the shape of the dose curve; as a rule, active = well fitted curve in the direction sought with a large enough effect; inconclusive = small, poorly fitted or top-dose-only effect, or another doubt; inactive = no such curve, though single readings can be large; an effect the other way counts as inactive or inconclusive.

SMILES	SARS PLpro yeast	Sm TGR block	Pf growth 96h	HCMV antiviral	HCV inhibitor	Pf growth 48h
CC(C)(C)OC(=O)[C@H](Cc1ccccc1)NC(=O)c1nc[nH]c1C(=O)N[C@@H](Cc1ccccc1)C(=O)OC(C)(C)C	-5%	12%	?	-68*	?	12µM*
NC(=O)C(C1=CCCCC1)c1ccccc1 (configuration not stated)	.	.	.	?	-1%	.
COC(=O)C(Cc1ccccc1)OS(N)(=O)=O (configuration not stated)	3%	4%	-20%	-15	30%	78%
O=c1[nH]nnc2cc(Cl)ccc12	.	.	.	25	13%	.
CCCCCCOC(=O)c1ccccc1NC(=O)/C=C/C(=O)O	-16%	45µM*	-20%	22	4%	-7%
O=C(NC(=S)Nc1ccc2c(c1)OCO2)c1ccccc1	5%	14µM*	40%	72	1%	75%
CC1Cc2cc(-c3csc(N)n3)ccc2O1 (configuration not stated)	-8%	9%	0%	51	-15%	88%
COc1ccc(-n2c(=S)[nH]c(=O)c3cccnc32)cc1	2%	18µM*	-10%	21	11%	-1%
C[C@H]1CN([C@@H](C)CO)C(=O)c2cccc(NS(=O)(=O)c3cn(C)cn3)c2O[C@H]1CN(C)S(C)(=O)=O	-8%	.	.	-38	19%	.
Cc1noc(C)c1C(=O)N1CCC1(C)C(=O)NS(=O)(=O)c1cccs1 (configuration not stated)	.	.	.	27	.	.
Cc1cc(Nc2cc(Cl)cc(Cl)c2)nc(N)n1	-2%	12%	2.3µM*	-15	?	1.9µM*
COc1ccc2[nH]c(=O)c(CN(CC3CCCO3)C(=O)Nc3ccccc3OC)cc2c1 (configuration not stated)	17%	8%	.	-1	?	?
CCOC(=O)[C@]12CCCC=C1N(Cc1cccc3ccccc13)C(=O)[C@H](CC(=O)N1CCCCC1)C2	.	.	.	-7	.	.
CCN1CCN(c2ccc(S(=O)(=O)N3CCOCC3)cc2NC(=O)C(C)Oc2ccc(Cl)cc2)CC1 (configuration not stated)	3%	1%	?	21	2%	12µM*
O=C(Nc1ccc(Cl)cc1)C1Cc2c(-c3cccc(F)c3)ccnc2O1 (configuration not stated)	.	.	.	-14	.	.
CCC(=O)NC(=S)Nc1ccc(NC(=O)c2cccc([N+](=O)[O-])c2C)cc1	?	-29%	-25%	?	?	7%
CC1=C(C(=O)N2CCCC(N3CCN(c4ccccc4F)CC3)C2)OCCO1 (configuration not stated)	6%	-4%	-102%	-12	14%	1%
COc1cc(/C=N/NC(=O)CN(CCc2ccccc2)S(=O)(=O)c2ccc(NC(C)=O)cc2)cc(OC)c1OC	-1%	6%	41%	-31	-26%	?
Cc1cc(S(=O)(=O)Nc2ccc(C(=O)NCC(c3ccco3)N(C)C)cc2)ccc1F (configuration not stated)	5%	-19%	-7%	-1	-14%	?
COc1ccc2[nH]c3c(c2c1)CCN1C(=O)N([C@@H](C)C(=O)NC2CCCCC2C)C(=O)[C@]31C (some centres not stated)	6%	0%	12µM*	27	-28%	9.3µM*
COc1cc2c(C(=O)N3CCN(c4cccc(Cl)c4)CC3)cn(CC(C)C)c(=O)c2cc1OC	-3%	20%	.	31	?	.
CCOC(=O)c1c(C)n(C)c2cc(Br)c(O)c(O)c12	0%	?	?	-31	-27%	-15%
COc1ccc(C(=O)N/N=C/c2ccc(OC)c(CN3CCN(c4ccc(F)cc4)CC3)c2)cc1	3%	-2%	16%	50	?	17%
O=C(O)CC(NC(=O)CC(c1ccccc1)c1ccccc1)c1cccc([N+](=O)[O-])c1 (configuration not stated)	1%	0%	2%	3	16%	19%
